Common to all, as to settings: mRNA level, 48 h; actives raise or lower the signal
Read-out in test [1]: Cytochrome P450 7A1 (Homo sapiens) (UniProt P22680)
The test can be described thus: LTEA_HepaRG_CYP7A1: Life Technologies and Expression Analysis (LTEA) Assay for Cytochrome P450 7A1 (CYP7A1) using HepaRG (AID 2283496). The essentials:
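Using 0.5% DMSO as vehicle and baseline, chemicals were tested in duplicate over an 8-point range from 100 uM on HepaRG cells for 48 h; qRT-PCR signals were normalised to ACTB, GAPDH and POLR2A.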

Read-out in test [2]: Glutathione S-Transferase (GSTA2), GSTA2 (gene 2939)
Briefly: LTEA_HepaRG_GSTA2: Life Technologies and Expression Analysis (LTEA) Assay for Glutathione S-Transferase (GSTA2) using HepaRG (AID 2283497). The essentials:
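qRT-PCR readout of GSTA2 transcript, normalized to three housekeeping genes, fitted bidirectionally against 0.5% DMSO baseline. Differentiated HepaRG cells received compound for 48 h at 8 concentrations (top 100 uM, half-log steps).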

Read-out in test [3]: growth arrest and DNA damage 45 (GADD45G), GADD45G (gene 10912)
The test can be described thus: LTEA_HepaRG_GADD45G: Life Technologies and Expression Analysis (LTEA) Assay for growth arrest and DNA damage 45 (GADD45G) using HepaRG (AID 2283499). The essentials:
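Differentiated human HepaRG cells, 48 h post-plating, exposed 48 h in serum-free induction medium to 8 half-log concentrations (top 100 uM, 0.5% DMSO) in duplicate. GADD45G mRNA measured by Fluidigm TaqMan qRT-PCR, normalized to ACTB, GAPDH, POLR2A; bidirectional fit versus DMSO.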

Read-out in test [4]: Glutamate-cysteine ligase regulatory (GCLM), GCLM (gene 2730)
Briefly: LTEA_HepaRG_GCLM: Life Technologies and Expression Analysis (LTEA) Assay for Glutamate-cysteine ligase regulatory (GCLM) using HepaRG (AID 2283500). The essentials:
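HepaRG, 48 h dosing, 100 uM top, half-log x8, 0.5% DMSO vehicle. Readout: GCLM mRNA by TaqMan qRT-PCR, housekeeping-normalized (ACTB/GAPDH/POLR2A). Curves fit bidirectionally vs DMSO baseline.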

Read-out in test [5]: Heat shock 70 kDa protein 1 (HSPA1A), gene 3303
The test can be described thus: LTEA_HepaRG_HSPA1A: Life Technologies and Expression Analysis (LTEA) Assay for Heat shock 70 kDa protein 1 (HSPA1A) using HepaRG (AID 2283502). A digest of the protocol:
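HepaRG, 48 h exposure, 8-pt half-log CRC from 100 uM in 0.5% DMSO, duplicates. Readout: TaqMan qRT-PCR of HSPA1A mRNA, housekeeping-normalized (ACTB/GAPDH/POLR2A). Bidirectional fit vs 0.5% DMSO baseline.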

Read-out in test [6]: Hypoxia-inducible factor 1-alpha (Homo sapiens) (UniProt Q16665)
The test can be described thus: LTEA_HepaRG_HIF1A: Life Technologies and Expression Analysis (LTEA) Assay for Hypoxia-inducible factor 1 (HIF1A) Trancription factor using HepaRG (AID 2283503). A digest of the protocol:
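Gain- or loss-of-signal HIF1A mRNA changes are fitted against a DMSO baseline. HepaRG cultures receive eight concentrations, highest 100 uM, for 48 h in serum-free induction medium with 0.5% DMSO.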

Read-out in test [7]: 3-Hydroxy-3-Methylglutaryl-CoA Synthase 2 (HMGCS2), HMGCS2 (gene 3158)
Briefly: LTEA_HepaRG_HMGCS2: Life Technologies and Expression Analysis (LTEA) Assay for 3-Hydroxy-3-Methylglutaryl-CoA Synthase 2 (HMGCS2) using HepaRG (AID 2283504). The essentials:
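Human HepaRG cells in serum-free induction medium were exposed in duplicate for 48 h to 8-point half-log series from 100 uM top in 0.5% DMSO. HMGCS2 mRNA measured by TaqMan qRT-PCR, normalised to ACTB, GAPDH, POLR2A; bidirectional fit versus DMSO.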

Read-out in test [8]: HGF (gene 3082)
The test can be described thus: LTEA_HepaRG_HGF: Life Technologies and Expression Analysis (LTEA) Assay for Hepatocyte Growth Facto (HGF) using HepaRG (AID 2283505). The essentials: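 Differentiated HepaRG cells in serum-free induction medium exposed 48 h in duplicate, 8 half-log concentrations from 100 uM in 0.5% DMSO. HGF mRNA by qRT-PCR, normalised to ACTB, GAPDH, POLR2A; bidirectional fitting.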

Read-out in test [9]: Insulin Like Growth Factor 1 (IGF1), IGF1 (gene 3479)
Briefly: LTEA_HepaRG_IGF1: Life Technologies and Expression Analysis (LTEA) Assay for Insulin Like Growth Factor 1 (IGF1) using HepaRG (AID 2283506). A digest of the protocol:
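qRT-PCR readout of IGF1 mRNA, normalized to three housekeeping genes, after 48 h chemical exposure of HepaRG cells. Concentrations: 8-point half-log series, top 100 uM, 0.5% DMSO vehicle. Gain or loss fitted against DMSO baseline.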

Read-out in test [10]: Intercellular Adhesion Molecule 1 (ICAM1), ICAM1 (gene 3383)
Briefly: LTEA_HepaRG_ICAM1: Life Technologies and Expression Analysis (LTEA) Assay for Intercellular Adhesion Molecule 1 (ICAM1) using HepaRG (AID 2283507). A digest of the protocol:
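Differentiated human HepaRG cells in serum-free induction medium exposed 48 h in duplicate to 8 half-log concentrations (top 100 uM, 0.5% DMSO). ICAM1 mRNA quantified by TaqMan qRT-PCR, normalized to ACTB, GAPDH and POLR2A; bidirectional fitting versus DMSO.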

Read-out in test [11]: Insulin-like growth factor-binding protein 1 (IGFBP1), IGFBP1 (gene 3484)
Briefly: LTEA_HepaRG_IGFBP1: Life Technologies and Expression Analysis (LTEA) Assay for Insulin-like growth factor-binding protein 1 (IGFBP1) using HepaRG (AID 2283508). The essentials: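 HepaRG cells, plated 48 h then switched to serum-free induction medium, exposed in duplicate for 48 h to 8-point half-log series from 100 uM in 0.5% DMSO. mRNA measured by qRT-PCR, normalized to ACTB/GAPDH/POLR2A; bidirectional fit versus DMSO.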

Read-out in test [12]: Interleukin 6 (IL6), IL6 (gene 3569)
The test can be described thus: LTEA_HepaRG_IL6: Life Technologies and Expression Analysis (LTEA) Assay for Interleukin 6 (IL6) using HepaRG (AID 2283509). A digest of the protocol:
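qRT-PCR read-out of IL6 transcript, normalized to three housekeeping genes, after 48 h chemical exposure of HepaRG cells; 8-point half-log series, top 100 uM, 0.5% DMSO vehicle. Bidirectional curve fitting against DMSO baseline.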

Read-out in test [13]: Interleukin 6 Receptor (IL6R), IL6R (gene 3570)
The test can be described thus: LTEA_HepaRG_IL6R: Life Technologies and Expression Analysis (LTEA) Assay for Interleukin 6 Receptor (IL6R) using HepaRG (AID 2283510). The essentials: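 HepaRG, 48 h exposure, 8-pt half-log series, top 100 uM, 0.5% DMSO vehicle, duplicates. Read-out: TaqMan qRT-PCR of IL6R transcript, housekeeping-gene normalized. Gain or loss fitted relative to DMSO baseline.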

Read-out in test [14]: Potassium channel subfamily K member 1 (KCNK1), KCNK1 (gene 3775)
The test can be described thus: LTEA_HepaRG_KCNK1: Life Technologies and Expression Analysis (LTEA) Assay for Potassium channel subfamily K member 1 (KCNK1) using HepaRG (AID 2283511). The essentials:
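HepaRG, 48 h exposure, 8-pt half-log series top 100 uM, 0.5% DMSO vehicle, duplicates. Readout: KCNK1 transcript by qRT-PCR (Fluidigm array), housekeeping-normalized; bidirectional curve fit relative to DMSO baseline.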

Read-out in test [15]: Keratin 19 (KRT19), KRT19 (gene 3880)
Briefly: LTEA_HepaRG_KRT19: Life Technologies and Expression Analysis (LTEA) Assay for Keratin 19 (KRT19) using HepaRG (AID 2283512). The essentials:
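Differentiated HepaRG cells in serum-free induction medium, exposed 48 h in duplicate to 8 half-log concentrations up to 100 uM in 0.5% DMSO. KRT19 mRNA by qRT-PCR, normalized to ACTB, GAPDH, POLR2A; bidirectional fit vs DMSO.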

Read-out in test [16]: JUN Transcription Factor, JUN (gene 3725)
The test can be described thus: LTEA_HepaRG_JUN: Life Technologies and Expression Analysis (LTEA) Assay for JUN Transcription Factor using HepaRG (AID 2283513). The essentials:
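HepaRG, 48 h exposure, 8-pt half-log series top 100 uM, 0.5% DMSO, duplicate. JUN mRNA by qRT-PCR (Fluidigm), housekeeping-normalized (ACTB/GAPDH/POLR2A); bidirectional curve fit vs DMSO baseline.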

Read-out in test [17]: Lipase C (LIPC), LIPC (gene 3990)
Briefly: LTEA_HepaRG_LIPC: Life Technologies and Expression Analysis (LTEA) Assay for Lipase C (LIPC) using HepaRG (AID 2283514). The essentials: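 HepaRG, 48 h exposure, 8-pt half-log series from 100 uM in 0.5% DMSO, duplicates. Readout: LIPC mRNA by Fluidigm qRT-PCR, housekeeping-normalized (ACTB/GAPDH/POLR2A). Gain or loss fitted bidirectionally against DMSO baseline.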

Read-out in test [18]: Lipoprotein lipase (LPL), LPL (gene 4023)
Briefly: LTEA_HepaRG_LPL: Life Technologies and Expression Analysis (LTEA) Assay for Lipoprotein lipase (LPL) using HepaRG (AID 2283515). A digest of the protocol: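 HepaRG, 48 h exposure, 8-pt half-log dilutions from 100 uM, 0.5% DMSO vehicle, duplicates; qRT-PCR (Fluidigm array) of LPL mRNA vs housekeeping genes; bidirectional curve fit relative to DMSO baseline.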

The source made the active and inactive calls. The calls were made as follows: active = hit-call score of the fitted dose curve at least 0.9, where 1 is the maximum; inactive = score below 0.9.

Chain of Hypoxia-inducible factor 1-alpha (Homo sapiens) (Q16665 whole entry, looked up): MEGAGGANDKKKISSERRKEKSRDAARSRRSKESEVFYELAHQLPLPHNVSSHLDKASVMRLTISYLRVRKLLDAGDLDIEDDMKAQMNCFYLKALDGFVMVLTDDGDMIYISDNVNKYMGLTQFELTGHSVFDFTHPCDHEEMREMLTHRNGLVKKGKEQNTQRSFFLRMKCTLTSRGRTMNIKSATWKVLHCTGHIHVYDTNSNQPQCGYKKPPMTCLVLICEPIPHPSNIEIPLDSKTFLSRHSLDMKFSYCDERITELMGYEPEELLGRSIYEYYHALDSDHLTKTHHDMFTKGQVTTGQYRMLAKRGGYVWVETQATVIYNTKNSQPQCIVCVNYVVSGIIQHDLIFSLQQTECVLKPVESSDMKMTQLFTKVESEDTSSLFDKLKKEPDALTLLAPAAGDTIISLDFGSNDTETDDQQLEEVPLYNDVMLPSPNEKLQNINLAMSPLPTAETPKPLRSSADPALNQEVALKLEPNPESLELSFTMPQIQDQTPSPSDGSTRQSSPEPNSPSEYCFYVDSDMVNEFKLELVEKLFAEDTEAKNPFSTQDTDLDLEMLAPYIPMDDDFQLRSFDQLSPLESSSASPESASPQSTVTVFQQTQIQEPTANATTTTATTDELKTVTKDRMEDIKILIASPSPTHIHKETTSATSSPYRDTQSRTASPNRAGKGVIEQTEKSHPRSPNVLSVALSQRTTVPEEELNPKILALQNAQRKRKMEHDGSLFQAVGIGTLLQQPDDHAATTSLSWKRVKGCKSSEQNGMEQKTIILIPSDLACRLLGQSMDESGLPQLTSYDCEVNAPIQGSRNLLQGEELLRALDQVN

As for `CCC(=NOC/C=C/Cl)C1=C(O)CC(C2CCOCC2)CC1=O` (stereo unspecified), the compound was classed as inactive in test [1], in test [2], in test [3], in [4], in test [5] and in test [6]. Also, the outcome in test [7], in test [8], in test [9], in [10], in [11] and in [12] was inactive. The compound was called inactive in test [13], in test [14], in test [15], in test [16], in test [17] and in [18].

For `COc1ccc(C(=CC(=O)N2CCOCC2)c2ccc(Cl)cc2)cc1OC`, the outcome in [1], in [2], in [3], in [4], in test [5] and in [6] was inactive. The call in test [7], in test [8], in test [10], in test [11], in test [12] and in test [13] was inactive. Also, the compound was classed as inactive in [14], in test [15], in test [16], in test [17] and in test [18]. The AC50 (in general, the concentration giving half of the maximal activity seen) in test [9] is 14.1 µM (active).

For the compound `CC(=NC#N)N(C)Cc1ccc(Cl)nc1`, the result in [1], in [2], in test [3], in test [4], in [5] and in [6] was inactive. The outcome in test [7], in [8], in [9], in test [10], in test [11] and in [12] was inactive. In addition, the result in test [13], in [14], in test [15], in test [16], in [17] and in test [18] was inactive.

As to `Cc1ccn2nc(S(=O)(=O)Nc3c(F)cccc3F)nc2n1`, the call in test [1], in [2], in test [3], in [4], in test [5] and in [6] was inactive. For the same compound, the compound was classed as inactive in test [7], in [8], in [9], in [10], in test [11] and in test [12]. The compound was classed as inactive in test [13], in test [14], in [15], in test [16] and in test [18].

(Values after PubChem BioAssay (EPA / NIEHS).)
